# High-throughput results from PubChem.
# Hits are enriched below; roughly 3.9% of the tested compounds scored in any of these assays.
# HSP90 refold inh: blocks HSP90-mediated luciferase refolding in reticulocyte lysate; Rabbit reticulocyte lysate, luciferase refolding luminescence, 3 h; inhibition, % at 5.6 µM; hit rate 0.91% among 290,000;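 active = inhibition above the screen-wide mean plus 3 SD, computed separately per campaign, cut at about 16% in these data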;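 also: 0% = DMSO wells and 100% = 60 µM geldanamycin wells; inhibitors lower the luminescence because luciferase stays unfolded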
# TWEAK Fn14 block: blocks TWEAK-Fn14 interaction in a reporter cell assay; hit rate 2% among 360,000; TWEAK-stimulated Fn14 reporter cells, luciferase luminescence, 8 h; inhibition, % at 10 µM; in the data active = inhibition above about 50%
# HIF-2a block: blocks HIF-2a reporter activity; inhibition, % at 18.8 µM; hit rate 0.72% among 360,000; 786-0 RCC cells HIF-2a reporter, luciferase luminescence, overnight; AID 624352;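 active = inhibition of the luminescence signal of 40% or more relative to plate controls, in a single-dose primary screen at 18.75 µM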
# aSyn 5UTR inh: 5' untranslated region of α-synuclein, MLPCN primary screen; alpha-synuclein 5'UTR reporter, inhibitor activity; inhibition, % (tested at 7.5 µM); hit rate 0.82% among 300,000; in the data active = inhibition above about 60%;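 also: H4 neuroglioblastoma cells stably carrying SNCA 5'UTR luciferase fusion; 0% = DMSO wells and 100% = positive control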
# TROY signal inh: inhibitors of TROY-dependent NF-kB signaling; Q293 LMP1-TROYcd NF-kB luciferase reporter, 4 h; inhibition, % at 10 µM; hit rate 0.98% among 360,000; AID 1347056;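 active = compounds whose plate-normalised and pattern-corrected inhibition of the luciferase reporter signal at the single screening dose is 50% or more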
# C8 TRAIL sens: sensitizes caspase-8 expressing cells to TRAIL | NB7+C8 cells + TRAIL, ATPlite viability luminescence | inhibition (viability loss, TRAIL sensitization), % at 10 µM | hit rate 1% among 360,000 | AID 624354;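 active = compounds causing at least 50% loss of cell viability in the single-dose screen, relative to plate controls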
# Starred values were filed as active, the others as inactive; x = no result given.
SMILES,HSP90 refold inh,TWEAK Fn14 block,HIF-2a block,aSyn 5UTR inh,TROY signal inh,C8 TRAIL sens
CC(=O)c1cccc(NC(=O)CSc2nc(N3CCCCC3)nc(N3CCCCC3)n2)c1,2.6,54.3*,-103.9,25.5,56.7*,-9.4
CC(=O)OC[C@@H]1CN(Cc2ccccc2)C[C@H](n2cnc3c(NC4CC4)ncnc32)O1,x,12.1,16.6,x,-5.0,-20.6
COc1ccc(-c2oc3cc(OC)c(O)c(OC)c3c(=O)c2OC)cc1O,-5.5,9.7,-67.9,65.0*,15.5,8.2
O=C(Nc1nc2ccccc2s1)C1CCN(S(=O)(=O)c2cc([N+](=O)[O-])ccc2Cl)CC1,16.0,83.7*,-64.3,-80.6,36.1,26.8
CCCCCCCn1c(=O)c(C(=O)OC)c(N)c2ccccc21,2.1,50.5*,27.6,18.4,39.2,16.1
Cc1onc(-c2c(Cl)cccc2Cl)c1C(=O)ONC(=O)c1ccccc1,1.3,-26.6,30.9,-9.0,-1.4,51.6*
Cc1ccc(S(=O)(=O)N2CC=C(c3c(C)n(C)c4ccccc34)CC2)cc1,-3.5,43.0,21.6,-2.8,71.0*,6.0
COc1ccc(-n2c(C)cc(-c3cn4cccc(C)c4n3)c2C)cc1,-1.0,6.2,-6.6,-78.8,-25.7,-4.7
COc1cccc(N2CCN(C(=O)c3ccc(CS(=O)c4ccc(Cl)cc4)o3)CC2)c1 (stereo not drawn),-4.9,-0.8,16.1,107.3*,13.6,7.1
OCCN1CCN(c2ncnc3c2ncn3[C@H]2CN(Cc3ccc4c(c3)OCO4)C[C@@H](CO)O2)CC1,x,1.1,-7.4,x,-1.2,8.7
COc1cc(-c2nc(-c3ccccn3)no2)cc(OC)c1OC,-0.1,-32.4,-159.6,-162.6,-62.2,-8.7
CCOc1ccccc1-c1cnc(NC)cn1,x,20.1,-16.0,x,1.8,-6.2
CSc1nc2ccc(NC(=O)c3ccc(F)c(F)c3)cc2s1,-1.0,-38.3,-346.5,-142.9,-21.1,-4.0
COc1cccc(NC(=O)c2cc(-c3ccco3)nc3ccccc23)c1,x,3.0,7.4,4.8,2.1,-5.2
CC1CN(S(=O)(=O)c2ccc(C(=O)Nc3nc(-c4cc5ccccc5o4)cs3)cc2)CC(C)O1 (stereo not drawn),-1.0,66.8*,8.9,-16.0,36.6,42.4
COC(=O)c1c(-c2ccc(N(C)C)cc2)oc2c1C(OC)CCC2 (stereo not drawn),x,6.5,-181.0,x,-4.5,10.4
CCOC(=O)c1ccccc1NC(=O)CSc1ccc(-c2ccccn2)nn1,4.2,-6.7,5.5,68.7*,9.8,15.5
C=Cc1ccc(CC2(C)C(=O)Nc3ccc(-c4cccnc4)cc32)cc1 (stereo not drawn),x,81.0*,20.2,x,47.8,19.8
CC1=C(C(=O)N2CCCCCC2)CC(CC(=O)NC(c2ccccc2)c2ccccc2)C(=O)N1CCC1=CCCCC1 (stereo not drawn),x,13.6,-28.5,x,29.1,19.2
CN(C)CCNC=C(C(=O)Nc1ccc(Cl)cc1Cl)C(=O)Nc1ccc(Cl)cc1Cl,-1.7,16.1,4.5,44.6,54.5*,22.5
N=C(N)c1ccc(OCCCCCOc2ccc(C(=N)N)cc2)cc1,0.7,3.5,4.5,67.0*,-4.3,3.8
CC1(C(=O)NCc2ccccc2)CSCC(=O)N1Cc1ccco1 (stereo not drawn),x,x,4.6,x,x,1.5
CCCNC(=O)c1ccc2c(=O)c(O)c(C)[nH]c2c1,x,17.9,12.1,23.3,-2.5,0.7
OC(CNCCC1C=Nc2ccccc21)Cn1c2ccc(Cl)cc2c2cc(Cl)ccc21 (stereo not drawn),-1.4,73.9*,13.6,-2.7,48.5,12.6
CC(C)NC(=O)C1C(c2ccc(C(F)(F)F)cc2)=Nc2ccccc2N1C(=O)c1cccc2ccccc12 (stereo not drawn),x,x,-98.0,x,x,8.1
SMILES,HSP90 refold inh,TWEAK Fn14 block,HIF-2a block,aSyn 5UTR inh,TROY signal inh,C8 TRAIL sens
O=C(Cn1cc(C(F)(F)F)ccc1=O)Nc1ccc2c(c1)OCO2,x,-7.6,-9.6,x,-5.3,-16.6
CC(C)(C)C(=O)/C(=C\c1ccc([N+](=O)[O-])cc1)n1cncn1,5.3,x,x,-276.5,x,x
O=C(Nc1ccc(-c2nc3ccc(NC(=O)c4cccs4)cc3[nH]2)cc1)c1cccs1,2.9,-127.5,15.1,121.7*,-1.0,31.5
COc1ccc(C(=O)N2CCC(C)(C(=O)O)C2)cc1OC (stereo not drawn),x,-6.5,1.7,x,-0.8,-16.5
NC(=O)CSc1nnc(-c2ccc3c(c2)OCO3)o1,5.5,12.1,-117.8,-91.3,-35.4,16.2
CCO[C@@H]1OC(C(=O)NCc2nc3ccccc3[nH]2)=C[C@H](c2cn(C(C)=O)c3ccccc23)[C@H]1CCCO,16.1*,-12.6,26.7,13.0,-17.8,-2.3
Cc1cccc(C(=O)OCC(=O)NCc2ccc(Cl)cc2)c1,x,14.6,1.2,x,-2.0,-13.4
Oc1ccc(/C=N/NC(=S)Nc2cccnc2)cc1,9.1,8.4,-119.3,-51.5,-27.4,71.2*
Oc1ccc(Nc2ncnc3scc(-c4ccccc4)c23)cc1,-1.1,63.3*,24.1,19.2,32.7,6.5
COC(=O)c1sc(NC(=S)NC(=O)c2ccccc2C)nc1C,-0.5,-26.4,-244.5,-92.7,-24.8,51.0*
c1ccc2oc(-c3csc(NCC4CCCO4)n3)cc2c1 (stereo not drawn),0.3,80.2*,-295.1,-109.7,-9.7,21.8
Cn1c(=O)c2ccccc2n(Cc2ccccc2F)c1=O,7.0,-0.3,18.8,44.6,20.2,0.0
CC(C)=CCCC(C)c1cc(C(=O)NCCc2ccc(O)cc2)c(N)s1 (stereo not drawn),x,x,-2.2,x,x,-11.2
Cn1nc(C(=O)Nc2ccc(S(=O)(=O)N3CCCCC3)cc2)ccc1=O,2.7,104.1*,22.0,-1.6,5.2,8.1
Cc1ccc(C(=O)Nc2ccc3c(c2)OCCO3)o1,5.1,24.7,-129.8,-28.8,-18.5,53.6*
CCCn1c(=O)c(C(=O)OCC)c(O)c2cc(Br)ccc21,5.9,5.0,13.1,3.2,-1.3,-3.9
CCOC(=O)c1c(C)[nH]c(C(=O)NNC(=O)c2ccc(Br)cc2)c1C,x,56.0*,-163.4,x,54.8*,13.9
O=C(NCc1ccccc1)c1cc(C2COCCN2S(=O)(=O)c2cccs2)on1 (stereo not drawn),x,-0.4,-2.4,x,-3.1,0.8
Cc1cc(CC(C)C)n(-c2nc3ccccc3c(=O)n2OCC(N)=O)n1,5.1,32.2,-105.7,-37.8,52.8*,8.7
O=C(COc1ccc(F)cc1Br)NCCCN1CCCC1=O,x,18.7,8.4,x,-12.3,11.6
COc1cccc2nc3cc(C)c(C)cc3nc12,14.3,-0.8,-134.2,40.7,9.0,68.2*
COCc1ccc(CN2CCC(n3nccc3NC(=O)c3ccc4c(c3)OCO4)CC2)o1,x,-7.2,4.7,x,-0.5,2.0
COCCN(C(=O)COC(=O)CCCc1c[nH]c2ccccc12)c1c(N)n(Cc2ccccc2)c(=O)[nH]c1=O,x,1.6,13.4,x,-0.3,-5.9
Cc1ccc(N2C(=O)c3cccc4c(N)ccc(c34)C2=O)c2cccnc12,-3.1,25.6,7.9,99.8*,-2.2,-1.3
C=Cc1ccc(Cn2c(C)c(C(=O)NCc3cccc(C(F)(F)F)c3)sc2=O)cc1,x,2.6,0.6,x,1.1,50.8*
CC(C)CNc1ncnc2[nH]ncc12,x,16.0,2.8,x,3.5,2.7
CCOc1ccc(N(CC(=O)Nc2ccccc2OC)S(=O)(=O)c2ccccc2)cc1,1.5,-13.6,21.2,123.4*,19.1,25.6
